PubChem BioAssay AID720597 (Broad Institute, 2013)
Measured potencies and affinities stand elsewhere.

Biological target: NAD-dependent protein deacylase sirtuin-5, mitochondrial (Homo sapiens) (UniProt Q9NXA8)
Test: blockers of sirtuin-5 peptide desuccinylation – biochemical, fluorescence imaging, cherry-pick, set 6, dose response (AID 720597);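 note: lower AMC signal can also come from blocking the trypsin step; 0% = median of neutral control wells and -100% = median of positive control wells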
Settings: Purified SirT5, succinyl-peptide-AMC/trypsin fluorescence; series mostly up to 15 µM; activity change, negative = inhibition: at the top concentration;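 active = fitted half-maximal dose no more than twice the top valid tested dose, for compounds that lower signal; inconclusive = fit invalid, or curve flat with activity between -70 and -30; inactive = potency past limit, curve flat within ±30, or signal increasing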

Chain of NAD-dependent protein deacylase sirtuin-5, mitochondrial (Homo sapiens) (Q9NXA8 whole entry, looked up): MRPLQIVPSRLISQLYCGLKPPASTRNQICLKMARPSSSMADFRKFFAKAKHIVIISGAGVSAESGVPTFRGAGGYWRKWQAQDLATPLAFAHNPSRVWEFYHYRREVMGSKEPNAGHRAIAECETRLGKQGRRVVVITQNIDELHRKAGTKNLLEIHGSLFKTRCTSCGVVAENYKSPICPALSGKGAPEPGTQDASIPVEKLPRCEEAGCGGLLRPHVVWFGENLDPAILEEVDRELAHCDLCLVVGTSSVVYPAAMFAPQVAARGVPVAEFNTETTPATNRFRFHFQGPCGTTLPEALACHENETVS

Activity change, negative = inhibition, inactive:
C[C@@H]1CN([C@@H](C)CO)S(=O)(=O)c2ccc(C3=CCCCC3)cc2O[C@@H]1CN(C)S(=O)(=O)c1ccc(F)cc1 -28.7%, Cc1ccc(S(=O)(=O)N(C)C[C@@H]2OCCCC[C@@H](C)Oc3ccc(NS(=O)(=O)c4ccc(F)cc4)cc3C(=O)N([C@@H](C)CO)C[C@@H]2C)cc1 -6.02%, O=C(NCC1CCCCC1)[C@H]1[C@H](CO)[C@H]2Cn3c(cccc3=O)[C@@H]1N2CCc1ccccc1 -24.3%, C[C@@H]1CCCCO[C@H](CN(C)Cc2ccc(C(=O)O)cc2)[C@H](C)CN([C@H](C)CO)C(=O)c2cc(NS(=O)(=O)c3cccs3)ccc2O1 -13.8%, CCCC(=O)Nc1ccc2c(c1)OC[C@@H](C)N(Cc1ccccc1)C[C@H](C)[C@@H](OC)CN(C)C2=O -11.1%, COc1cccc(CNC(=O)C[C@H]2CC[C@@H]3[C@@H](COc4ccc(NC(=O)c5cccs5)cc4C(=O)N3C)O2)c1 5.59%, C[C@@H]1CN([C@H](C)CO)C(=O)c2cccc(NC(=O)C3CCCCC3)c2O[C@@H]1CN(C)CC1CC1 -16.1%, CCCNC(=O)N1[C@H](CO)[C@H](c2ccccc2)C12CN(C(=O)CC1CC1)C2 -21.9%, C[C@H](CO)N1C[C@H](C)[C@H](CN(C)Cc2ccccc2F)Oc2cc(C#CC3CC3)ccc2S1(=O)=O 37.8%, Cc1ccccc1S(=O)(=O)N1CCCCN2[C@H](CO)[C@@H](c3ccc(-c4ccccc4)cc3)[C@@H]2C1 -8.88%, Cc1ccc(S(=O)(=O)N(C)C[C@H]2Oc3ccc(NC(=O)Cn4cnnn4)cc3CC(=O)N([C@@H](C)CO)C[C@H]2C)cc1 6.02%, CCCNC(=O)N1[C@@H]2Cn3c(cccc3=O)[C@H]1[C@@H](C(=O)N1CCC(Cc3ccccc3)CC1)[C@@H]2CO 2.68%, O=C(NCC[C@H]1CC[C@@H](NC(=O)Nc2cc(F)ccc2F)[C@H](CO)O1)Nc1ccc(F)cc1 -8.82%
